This is a sample that favours compounds with a hit; in the whole collection about 2.4% have one here.
D2 ag-1 – human D2 receptor agonism in beta-arrestin assay. P14416. DiscoveRx PathHunter D2 beta-arrestin, luminescence, 90 min; 100% = 57 uM dopamine signal. activation, % (no concentration beside the values). actives 0.084% (n = 360,000). AID 624465; in the data active = activation above about 40%; inconclusive = between about 15% and that limit
Target sequence (P14416 whole entry, looked up): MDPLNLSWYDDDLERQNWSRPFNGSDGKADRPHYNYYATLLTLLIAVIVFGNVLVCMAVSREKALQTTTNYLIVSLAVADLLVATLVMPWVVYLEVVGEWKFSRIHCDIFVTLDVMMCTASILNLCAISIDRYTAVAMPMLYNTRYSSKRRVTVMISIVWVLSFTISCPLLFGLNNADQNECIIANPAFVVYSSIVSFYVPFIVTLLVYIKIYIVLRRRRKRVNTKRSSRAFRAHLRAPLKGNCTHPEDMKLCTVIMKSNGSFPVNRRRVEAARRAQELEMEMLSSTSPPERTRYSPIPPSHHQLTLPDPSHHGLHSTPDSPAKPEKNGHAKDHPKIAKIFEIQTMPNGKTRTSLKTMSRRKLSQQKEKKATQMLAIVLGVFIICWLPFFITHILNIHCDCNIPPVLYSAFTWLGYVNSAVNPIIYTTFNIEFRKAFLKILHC
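Agonist mode: compounds alone added to overnight-plated D2 PathHunter cells for 90 min at 37 C, with 57 uM final dopamine (EC100) defining full response. Beta-arrestin recruitment detected by chemiluminescent reagent, read after 1 h at ambient temperature.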
D2 PAM-1 – positive allosteric modulators of human D2 dopamine receptor; P14416; DiscoveRx D2 beta-arrestin cells, luminescence, 90 min; 100% = 57 uM dopamine signal; potentiation, % (test concentration not listed); actives 0.23% (n = 360,000); in the data active = potentiation above about 50%; inconclusive = mostly about 30% to 49%
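D2 cells co-treated with compound plus 50 nM dopamine (EC20) for 90 min at 37 deg C to detect potentiation. Beta-arrestin recruitment was read as enzyme-fragment luminescence after 1 h at ambient temperature. Full response was set by 57 uM dopamine.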
D2 ag-2 – D2 dopamine receptor (human) agonism; P14416; HEK293 T-REx D2 cells, calcium flux agonist mode; actives 0.53% (n = 340,000); activation, % at 2 µM;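 active = activation over 3 SD above normal in the single-dose calcium agonist read, cut at about 30% in these data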
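Tetracycline-induced HEK293 Trex cells with D2 receptor force-coupled to calcium signaling, plated overnight at 30 C and loaded with no-wash calcium dye. Calcium flux read kinetically for 180 s after compound addition; responses flag agonists.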
D2 antag – antagonists of human D2 dopamine receptor | HEK293 TREx D2 cells, calcium flux, dopamine EC80 | P14416 | actives 2% (n = 340,000) | inhibition, % at 10 µM | AID 485344; in the data active = inhibition above about 30%; inactive = below that, where a call was filed
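Tetracycline-induced HEK293 T-REx cells expressing D2 force-coupled to calcium signalling were dye-loaded, exposed to compound for 180 s, then challenged with an EC80 of dopamine; calcium flux was followed kinetically for a further 180 s.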
D2 PAM-2 – positive allosteric modulators of human D2 dopamine receptor | HEK293 T-REx D2, calcium flux, EC20 dopamine potentiation | potentiation, % at 10 µM | actives 0.34% (n = 340,000) | AID 485347;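 active = potentiation over 3 SD above the plate norm, cut at about 30% in these data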
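Tetracycline-induced HEK293 T-REx cells force-coupled to calcium signalling expressed D2; compounds were pin-added after a 10 s baseline, read kinetically 180 s, then an EC20 dopamine challenge followed with a further 180 s calcium read.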
Each line names hits and unclear results; the compound was inactive in the other large screens; ! = not confirmed by another sample.

O=C(CC(=O)Nc1ccc(F)cc1F)Nc1ccc(F)cc1F	none
OCC[C@@H]1C[C@H](O)[C@@H](O)[C@@]2(Cc3ccccc3CO2)O1	none
COc1ccc2[nH]cc(CCNC(=O)Nc3cccc(F)c3)c2c1	none (no result: D2 ag-1, D2 PAM-1, D2 antag)
CCOC(=O)N1CCC(NC(=O)C(Cc2ccccc2)NC(=O)c2ccco2)CC1 (stereo not given)	none (no result: D2 PAM-2)
COc1ccccc1CNC(=O)C1CCN(S(=O)(=O)c2ccc(N3CCCC3=O)cc2)CC1	D2 antag 37
CC(=O)NC12CC3CC(C1)CC(C(=O)N1CCN(S(=O)(=O)c4ccccc4[N+](=O)[O-])CC1)(C3)C2	D2 antag 45
OCCNCCOCCOc1ccccc1-c1ccccc1	D2 antag 33
Cn1cccc1-c1cc(C(=O)N/N=C/c2ccc(Cl)cc2)[nH]n1	D2 antag 35
c1cc2c3c(cccc3c1)NC1(CCC3(CC1)Nc1cccc4cccc(c14)N3)N2	D2 PAM-1 71
CCn1c(SCc2ccc(OC)c(F)c2)nc2ccccc2c1=O	D2 PAM-2 33.4
CCOC(=O)/C(=C/C=C1\Sc2cc(OCC)c(OCC)cc2N1CC)C(C)=O	D2 ag-2 88, D2 antag 72
CCOC(=O)c1c(NC(=O)C[n+]2ccc(Cc3ccccc3)cc2)sc(C)c1C	none
CCC(=O)Nc1ccccc1-c1nc2ccccc2n(CC(=O)c2ccc(C)c(C)c2)c1=O	none (no result: D2 ag-1, D2 PAM-1, D2 antag)
CCc1ccccc1NC(=O)CN1CCN(C(=O)CN2C(=O)NC3(CCCCC3C)C2=O)CC1 (stereo not given)	none
O=C(NCc1ccc2c(c1)OCO2)C1CCC(CNS(=O)(=O)c2cccc3nsnc23)CC1 (stereo not given)	D2 antag 35
O=S(=O)(Cc1ccc(Cl)cc1)c1ccccc1-c1nnc(-c2ccccc2)o1	D2 antag 55
NC(=O)c1ccc(NCc2ccco2)c([N+](=O)[O-])c1	D2 antag 34.5
Cc1ccc(C2(C)NC(=O)N(CC(=O)N(Cc3ccccc3)C(C)(C)C)C2=O)cc1 (stereo not given)	none
CC(=O)NCCc1ccc(S(=O)(=O)Nc2ccc(NC(=O)c3ccc(F)cc3)cc2)cc1	none
Nc1nc(C(F)(F)F)cc(=O)n1N	none
Cc1ccc(S(=O)(=O)N2CCOCC2)cc1NC(=O)CNCc1ccccc1Cl	D2 ag-2 39.1
COc1ccc(CCNC(=O)CCCCn2c(=O)c3ccccc3n(Cc3ccc(F)cc3Cl)c2=O)cc1OC	none (no result: D2 ag-1, D2 PAM-1, D2 antag, D2 PAM-2)
Cc1ccc(S(=O)(=O)N(C)c2ccc(C(=O)NCc3ccccn3)cc2)cc1	D2 antag 57
COc1ccc(NC2=NCCCCC2)cc1	none
Cc1ccc(S(=O)(=O)N2CCOCC2)cc1NC(=O)CNCc1ccc(Cl)cc1Cl	none (no result: D2 ag-2, D2 antag, D2 PAM-2)
Cc1ccc(NC(=O)CSc2nncs2)cc1Cl	D2 antag 48
CCCCCCNCc1ccc(Br)cc1	D2 antag 30
CCN(C(=O)c1ccc(Br)o1)C1CCS(=O)(=O)C1 (stereo not given)	none
Cc1cccc(N/C(N)=N/c2nc(CSc3ccc(Cl)cc3)cc(=O)[nH]2)c1	none
COc1ccc(Cc2noc(CN3CCNC(=O)CC3)n2)cc1OC	none
COc1ccc(NC(=S)N(CCCN2CCOCC2)C(C)c2cc3cccc(OC)c3o2)cc1 (stereo not given)	D2 antag 35.2
CCCNC(=O)COC(=O)c1ccc(N2CCCC2)c([N+](=O)[O-])c1	none
CCn1cc(C(=O)OCC(=O)c2cc(C)n(-c3cccc(C(F)(F)F)c3)c2C)c(=O)c2ccc(C)nc21	D2 PAM-2 31
Cc1ccc(Cl)cc1-n1c(=O)c2sc3ccccc3c2n(CC(=O)NC2CCCCC2)c1=O	none (no result: D2 ag-1, D2 PAM-1, D2 antag)
COc1ccccc1OCCC(=O)OCC(=O)Nc1ccc(Br)cc1	D2 antag 90.7
CN(CCNC(=O)C1CCC(=O)N(Cc2cccc(F)c2)C1)CCc1ccccc1 (stereo not given)	none
COc1ccc(Cl)cc1NC(=O)CN(C)C(=O)CCNC(=O)c1ccccc1OC	D2 antag 31
CCOC(=O)N1CCC(NC(=O)CS(=O)(=O)Cc2nc(-c3cccc(OC)c3)oc2C)CC1	D2 PAM-2 96.6
CC1CCN(CC(=O)N2CCc3ccccc32)CC1	D2 antag 53.6
CC(C)Oc1ccc(CNC(=O)c2cnc3sc(N4CCCCC4)nn3c2=O)cc1	none (no result: D2 ag-1, D2 PAM-1, D2 antag)
C=CCN(CC=C)CCOc1cccc2ccccc12	D2 ag-2 35.2
Cc1cccc(Nc2nc(N3CCOCC3)nc(N3CCOCC3)n2)c1	none
Clc1ccc2c(c1)C(N1CCNCC1)Cc1ccccc1S2 (stereo not given)	D2 antag 99
O=C1S/C(=C\c2ccc(Cl)cc2)C(=O)N1CCn1cnnn1	D2 PAM-2 38
COc1ccc(N2CC(C(=O)Nc3nnc(SCC(=O)NCc4ccco4)s3)CC2=O)cc1 (stereo not given)	none
CCOC(=O)c1csc(NC(=O)C(C)(C)C)n1	D2 antag 40.7
CC1=C(C)CC(C(=O)N2CCN(Cc3ccccc3)CC2)C(C(=O)O)C1 (stereo not given)	D2 PAM-2 30
CCC(=O)Nc1ccccc1Nc1cc(C#N)c(C#N)cc1[N+](=O)[O-]	D2 PAM-1 73.5
O=C(NCCNC1CCC(c2ccccc2)CC1)c1ccc(F)cc1 (stereo not given)	D2 antag 84.6
CC1CCN(CCOCCOc2ccccc2-c2ccccc2)CC1	D2 antag 55.8
COc1ccc(Nc2ccc3c(c2)=NC2(CCCCC2)[N+]=3[O-])cc1	none
COc1ccccc1CNC(=O)Cn1c(=O)ccc2cc(S(=O)(=O)N3CCCC3)ccc21	none (no result: D2 ag-1, D2 PAM-1, D2 antag)
Cc1cccc(SC2CCN(Cc3nc(CC4CC4)no3)CC2)c1	none
Cc1cc(C)n2nc(SCc3ncc(-c4ccccc4)o3)nc2n1	none
Cc1ccc2nc(CSc3nnc(-c4ccncc4)n3C)cc(=O)n2c1	D2 antag 71
CC(=O)OCc1cnc(C)c2oc(=O)c(C(=O)Nc3ccc(C)cc3Cl)cc12	none (no result: D2 ag-1, D2 PAM-1, D2 ag-2, D2 antag)
Cc1ccc(S(=O)(=O)Nc2ccc(N3CCN(C)CC3)nc2)cc1	none
CCCCCNCc1cccn1C	none
CN(Cc1cnn(C)c1)C(=O)C1CCC(=O)N(Cc2cccc(C(F)(F)F)c2)C1 (stereo not given)	none (no result: D2 ag-2, D2 antag, D2 PAM-2)
CN1CCN(/C(=N\O)c2nonc2N)CC1	none
CSc1cccc(NC(=O)CN(c2cccc(C)c2)S(C)(=O)=O)c1	D2 antag 30
c1ccc(COc2cccc(CN3CCCCC3)c2)cc1	none (no result: D2 ag-2, D2 antag)
C=CCn1c(=O)[nH]c2cc(C(=O)N3CC=C(c4ccccc4)CC3)ccc2c1=O	D2 antag 36
O=C(NCCSc1c[nH]c2ccccc12)C1CC1	D2 antag 36
Cc1cc(S(=O)(=O)N2CCN(c3ccccn3)CC2)ccc1F	D2 antag 33
CC(C)CC(NC(=O)C1CCCCC1)C(=O)Nc1cccc(C(F)(F)F)c1 (stereo not given)	none (no result: D2 ag-1, D2 PAM-1, D2 antag)
